Only some compounds are listed: those with a hit (about 17% of all), similar ones and a draw of the others.
HT1080 IDH1KD tx = qHTS for induction of synthetic lethality in tumor cells producing 2HG: qHTS for the HT-1080-IDH1KD cell line; HT-1080 IDH1 knockdown viability, ATP luminescence, 48 h; Potency, µM (top dose mostly 46.1 µM), actives largely listed as cytotoxic; actives 2% (n = 360,000)
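Knockdown cells (IDH1KD HT-1080) received compounds 2 h after plating at 750 cells/well and were kept 48 h at 37 °C in 5% FBS RPMI. A CellTiter-Glo luminescence read gave % activity for curve fitting.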
TDP1 cell noCPT = qHTS for Inhibitors of human tyrosyl-DNA phosphodiesterase 1 (TDP1): qHTS in cells in absence of CPT. DT40 Tdp1-/- hTDP1 cells, no CPT, ATP luminescence, 48 h. Potency, µM (top dose mostly 46.2 µM), actives largely listed as inhibitors. actives 15% (n = 420,000); note: nearly all actives have a fitted effect of over 55% in size
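Chicken DT40 Tdp1-/- cells complemented with human TDP1, screened without camptothecin (DMSO vehicle only), 400 cells/well. Compounds pin-transferred, cells incubated at 37 °C for at least 48 hr. Growth read as ATP-dependent luminescence (CellTiter-Glo, 30 min at RT).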
HT1080-NT tox = qHTS for induction of synthetic lethality in tumor cells producing 2HG: qHTS for the HT-1080-NT fibrosarcoma cell line. Potency, µM (top dose mostly 46.1 µM), hits mostly cytotoxic. HT-1080-NT fibrosarcoma viability, CellTiter-Glo ATP luminescence, 48 h. actives 1.6% (n = 360,000). AID 686970, 2013;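 note: NT is the 2HG producing partner of a matched IDH1 knockdown line; nearly all actives have a fitted effect of over 55% in size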
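Viability of the 2HG-overproducing fibrosarcoma line after 48 hours of compound exposure at 37 degrees C was determined by luminescence with CellTiter-Glo, and concentration-effect curves were then fitted and categorized.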
HepG2 viability = qHTS for Inhibitors of TGF-b: Cytotox Counterscreen; Potency, µM (top dose mostly 46.1 µM), actives largely listed as cytotoxic; HepG2 CAGA-GFP viability, ATP luminescence, 18 h; actives 0.76% (n = 410,000)
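HepG2 CAGA-GFP cells (1000/well, DMEM with 1% FBS) received compound, then TGF-beta at 500 pg/mL final, and were incubated 18 hours at 37 degrees C. Viability was read by CellTiter-Glo luminescence. Media-only wells were set as complete cell-killing and DMSO as no toxicity.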
TGFb SMAD3 inh = qHTS for Inhibitors of TGF-b; actives 1.2% (n = 410,000); AID 588855, 2011; HepG2 CAGA-GFP TGF-b/SMAD3 reporter, GFP fluorescence, 18 h; TGF-beta stimulated, 500 pg/mL final; Potency, µM (series often up to 46.1 µM), most hits filed as inhibitors; note: nearly all actives have a fitted effect of over 65% in size
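First, reporter cells (HEPG2 CAGA-GFP) rested 2 h at 37 degrees C. Next, compounds were pinned in and TGF-beta added to 500 pg/mL final. After 18 h, GFP was imaged per cell and summed per well.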
DT40 TDP1 CPT = qHTS for Inhibitors of human tyrosyl-DNA phosphodiesterase 1 (TDP1): qHTS in cells in presence of CPT; chicken DT40 Tdp1-/-;hTDP1 cells + 20 nM CPT, ATP luminescence, 48 h; Potency, µM (doses to about 46.2 µM), actives largely listed as inhibitors; actives 12% (n = 420,000); note: nearly all actives have a fitted effect of over 55% in size
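Chicken DT40 Tdp1-/- cells complemented with human TDP1, 400 cells/well, exposed to compounds plus 20 nM camptothecin for at least 48 h at 37 C; viability read as ATP content by CellTiter-Glo luminescence.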
Hits are given with their value; n = inactive; u = inconclusive; x = no result given. Calls come from the whole dose curve; as a rule, active = well fitted curve in the direction sought with a large enough effect; inconclusive = small, poorly fitted or top-dose-only effect, or another doubt; inactive = no such curve, though single readings can be large; an effect the other way counts as inactive or inconclusive.

SMILES	HT1080 IDH1KD tx	TDP1 cell noCPT	HT1080-NT tox	HepG2 viability	TGFb SMAD3 inh	DT40 TDP1 CPT
Cc1ccc2nc(/C=C/c3ccc(N(C)C)cc3)ccc2c1	x	12.6µM	x	n	n	12.6µM
Cc1cccc(C(c2sc3nc(-c4ccco4)nn3c2O)N2CCN(Cc3ccccc3)CC2)c1 (stereo not drawn)	x	n	x	n	u	n
O=C(c1ccccc1)N1c2nc(-c3ccco3)nn2C2(CCCCC2)[C@@H]2CCCC[C@@H]21	x	n	x	n	u	n
O=C(CCCn1c(=S)[nH]c2cc3c(cc2c1=O)OCO3)NCc1ccccc1Cl	n	n	n	n	n	n
N#C/C(=C\c1c(Oc2ccccc2F)nc2ccccn2c1=O)C(=O)NC1CCS(=O)(=O)C1 (stereo not drawn)	n	u	n	n	n	n
Cc1ccc(C2=NN(S(C)(=O)=O)C(c3ccc4nccnc4c3)C2)cc1 (stereo not drawn)	n	n	n	n	n	n
CCCCn1c(SCC(=O)Nc2ccccc2C(F)(F)F)nc2ccsc2c1=O	n	n	n	n	u	n
COC(=O)c1cc(NC(=O)c2ccc3c(c2)NC(=O)c2ccccc2S3)cc(C(=O)OC)c1	x	6.51µM	x	n	n	4.61µM
CN(CCOc1ccccc1)C(=O)c1ccc(Cl)c(S(=O)(=O)N2CCCCC2)c1	n	u	n	n	u	u
O=[N+]([O-])c1cc(C(F)(F)F)cc([N+](=O)[O-])c1NCCNC(=S)Nc1cccc(F)c1	n	26µM	n	n	11µM	u
CN(C)CCC(C(=O)c1ccccc1)c1cccnc1 (stereo not drawn)	n	n	n	n	n	n
CNC(=O)c1ccc(Nc2nc(-c3ccccc3)nc3ccccc23)cc1	18µM	13µM	18µM	n	n	16µM
CC(=O)N1CCN(Cc2nc(C(c3ccccc3)c3ccccc3)no2)CC1	n	n	n	n	n	n
CCN(CC)CCNC(=O)c1ccc2c(=O)n(C3CCCC3)c(=S)[nH]c2c1	20µM	n	u	n	n	u
CC(=O)Nc1ccc2c(c1)Cc1cc(N3C(=O)C=CC3=O)ccc1-2	u	1.3µM	n	n	15.8µM	1.03µM
Cc1ccc(C(=O)Nc2ccc(Br)cc2)cc1S(=O)(=O)N1CCOCC1	x	x	x	n	n	x
O=C1CC(N2CCN(c3ccccc3)CC2)C(=O)N1c1ccc(Cl)cc1 (stereo not drawn)	n	n	n	n	n	n
C1CCc2c(nc3nnnn3c2N2CCOCC2)C1	n	n	n	n	n	n
Cc1ccccc1CCNC(=O)c1ccc2c(c1)nc1n2CCCCC1	x	u	x	n	n	u
Cc1cccc(N2CC(O)(c3cccs3)[N+]3=C2CCCC3)c1C (stereo not drawn)	n	21µM	n	n	n	u
C[C@@H]1CN([C@H](C)CO)C(=O)CCCn2nncc2CO[C@H]1CN(C)S(=O)(=O)c1ccccc1F	n	n	n	n	n	n
Cc1cccc2nc(-c3cccc(NC(=O)Cc4ccccc4)c3)cn12	n	u	n	n	n	u
COc1cc(-c2cc(NC(C)=O)c3ncc(-c4ccc(C(C)=O)cc4)n3c2)cc(OC)c1OC	u	u	n	n	u	29.1µM
COc1ccc(CN(C)C[C@H]2OCc3cnnn3CCCC(=O)N([C@H](C)CO)C[C@@H]2C)cc1	n	u	n	n	n	n
Cc1cccc(N/C(N)=N/c2nc(C)c(Cc3ccccc3)c(=O)[nH]2)c1	n	u	n	n	n	u
SMILES	HT1080 IDH1KD tx	TDP1 cell noCPT	HT1080-NT tox	HepG2 viability	TGFb SMAD3 inh	DT40 TDP1 CPT
O=C(Cn1nnc(-c2cc(Cl)ccc2-n2cnnn2)n1)N1CCCc2ccccc21	n	21µM	n	n	n	u
COCCNC(=O)/C(C#N)=C/c1c(F)cccc1Cl	n	10.3µM	n	n	n	u
CC(C)Oc1ccc(CNS(=O)(=O)c2csc(C(N)=O)c2)cc1	n	20.6µM	n	n	u	16.4µM
COc1ccc(C[C@H]2CN3C(=NC[C@@H]3Cc3ccc(O)cc3)N2CCNC(=O)c2ccc(C)c(Br)c2)cc1	u	13µM	u	16µM	u	13µM
CCOC(=O)c1[nH]c(C)c(C(=O)Nc2ccccc2C)c1C	2.31µM	1.46µM	5.8µM	n	n	1.64µM
CCOC(=O)N1CCN(C(=O)CNC(=O)c2nn(-c3ccc(OC)c(Cl)c3)c(=O)c3ccccc23)CC1	n	9.2µM	n	n	n	u
COC(=O)[C@H](Cc1c[nH]c2ccccc12)NC(=O)NCc1ccc(OC)c(OC)c1	n	n	n	n	n	n
Cn1c(SCc2cc([N+](=O)[O-])cc3c2OCOC3)nnc1-c1ccccn1	n	n	n	n	n	n
C=CCN(c1ccccc1OC)S(=O)(=O)c1cccc(C(=O)NCC(c2ccc(OC)cc2)N2CCCC2)c1 (stereo not drawn)	n	7.3µM	n	n	n	3.7µM
CCC1CCCCN1S(=O)(=O)c1ccc(NC(=O)c2nc(SC)ncc2Cl)cc1 (stereo not drawn)	x	23µM	x	n	u	21µM
N#Cc1ccccc1NC(=O)CC1c2ccccc2Oc2ccccc21	n	1.8µM	n	n	n	2.1µM
COc1ccccc1N1CCN(C2CCCN(S(=O)(=O)c3ccc(C)cc3)C2)CC1 (stereo not drawn)	n	u	n	n	n	u
O=C(C[N+]1(CCc2ccccc2)CCOCC1)c1ccccc1	x	n	x	n	n	n
O=C(C1CCCN(S(=O)(=O)c2ccc(Br)s2)C1)N1CCCCCC1 (stereo not drawn)	n	14.6µM	n	n	u	20.6µM
O=C(c1ccco1)N1CCC(c2nc(-c3ccccc3Cl)no2)CC1	n	n	n	n	n	u
COc1cccc(CN(C)C(=O)COc2cccc3c2OC(C)(C)C3)c1OC	n	u	n	n	n	u
CC[C@H](CC[C@@H](C)C1CC[C@H]2[C@@H]3CC=C4C[C@@H](O)CC[C@]4(C)[C@H]3CC[C@]12C)C(C)C (stereo partly drawn)	x	n	x	x	x	n
C[C@@H](NC(=O)[C@@H]1CCCN1C(=O)[C@@H]1CCCN1C(=O)OC(C)(C)C)c1ccccc1	n	n	n	x	x	n
CC(C)C1C(=O)N(Cc2cn(Cc3ccco3)nn2)CCS(=O)(=O)N1Cc1ccc(-c2ccccc2)cc1 (stereo not drawn)	u	18µM	u	n	u	u
C[C@@H]1CN([C@H](C)CO)C(=O)c2c(c3ccccc3n2C)-c2ccccc2CO[C@H]1CN(C)C(=O)Nc1ccccc1	n	u	n	n	n	u
CCCC(=O)N1CCN(c2ccc(NC(=S)NC(=O)c3cccc(C)c3)cc2)CC1	n	23µM	n	n	n	u
O=[N+]([O-])c1ccc(S(=O)(=O)Nc2ccc3c(c2)OCCO3)cc1	n	16µM	n	n	n	u
Cc1ccc(-c2c(C3C4C=CCCC4(C)C(=O)N3Cc3ccccc3)ccc3ccccc23)cc1 (stereo not drawn)	x	x	x	n	n	x

Screening data deposited in PubChem by National Center for Advancing Translational Sciences (NCATS).
